# Test results taken from PubChem BioAssay (NCATS).
# Values joined by “and” are separate entries in the source; they are usually repeats but may differ in a detail not shown here. Equal values may be shown once. Unmarked numbers belong to inactive results. Inconclusive results are not listed. Active and inactive are the calls of the source. Unless noted, calls come from the whole dose curve; as a rule, active = well fitted curve in the direction sought with a large enough effect; inconclusive = small, poorly fitted or top-dose-only effect, or another doubt; inactive = no such curve, though single readings can be large; an effect the other way counts as inactive or inconclusive.
# Tests used:
# [1] = Drug repurposing screens with cells derived from glioblastoma tumor samples (AID 1345199); settings: GBM patient neurospheres viability, ATP luminescence, 48 h; note: nearly all actives have a fitted effect of over 40% in size; note: potency is the fitted concentration of half-maximal effect; for activity, negative = cell killing: % is set by controls: 0 for no effect and ±100 for the full control effect
# How it was run: (§1)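 Four patient lines of CD133+ GBM neurospheres were screened at several concentrations; hits were retested in those lines plus three slower-growing GBM lines, using 48-hour treatment and ATP-based viability.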
# astro = control astrocytes; experiment: as above; settings: viability, ATP luminescence, 48 h; series mostly up to 45.9 µM
# How it was run: as §1
# [2] = biological target: Nuclear receptor subfamily 1 group I member 2 (Rattus norvegicus) (UniProt Q9R1A7); experiment: qHTS assay for small molecule activators of the rat pregnane X receptor (rPXR) signaling pathway (AID 651751; call rule not given here; note: 0% is about no effect); settings: rPXR reporter cells, luciferase (One-Glo), 24 h
# Nuclear receptor subfamily 1 group I member 2 (Rattus norvegicus), sequence (Q9R1A7 whole entry, looked up): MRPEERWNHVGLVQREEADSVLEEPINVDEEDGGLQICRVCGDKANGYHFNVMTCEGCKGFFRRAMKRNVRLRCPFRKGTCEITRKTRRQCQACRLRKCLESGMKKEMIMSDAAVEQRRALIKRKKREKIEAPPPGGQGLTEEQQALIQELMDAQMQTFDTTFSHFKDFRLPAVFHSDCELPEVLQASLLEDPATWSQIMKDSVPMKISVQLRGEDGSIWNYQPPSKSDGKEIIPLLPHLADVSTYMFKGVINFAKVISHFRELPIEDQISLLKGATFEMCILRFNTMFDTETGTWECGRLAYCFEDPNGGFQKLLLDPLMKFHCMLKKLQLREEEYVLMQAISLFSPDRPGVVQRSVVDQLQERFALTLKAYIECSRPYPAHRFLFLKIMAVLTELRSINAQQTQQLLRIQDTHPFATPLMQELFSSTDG
# [3] = qHTS assay to identify inhibitors of the type 1 interferon - major histocompatibility complex class I in skeletal muscle: Counter screen cell viability and HiBit confirmation (AID 1347412); settings: iHSKM muscle cells + IFN-b, HiBiT or CellTiter-Glo, 24 h; Viability; at 45.9 µM (top of the series); note: % is set by controls: 0 for no effect and ±100 for the full control effect; nearly all actives have a fitted effect of over 60% in size
# How it was run: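 Myoblasts (C25cl48, HLA-B HiBiT) seeded in medium without dexamethasone, IFN-b 4 ng/ml added except unstimulated columns; 1 hr later compounds pinned (12-pt 1:3, top 46 uM final). Incubated 24 hrs, lysed 10 min, luminescence measured.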
# [4] = at 45.9 µM (top of the series), tumour line B
# [5] = at 45.9 µM (top of the series), tumour line D
# [6] = at 46 µM (top of the series), tumour line A
# [7] = at 46.1 µM (top of the series), tumour line C
structure (smiles),measurement,setting,value
CCCCC(=O)N(Cc1ccc(-c2ccccc2-c2nn[nH]n2)cc1)[C@@H](C(=O)O)C(C)C,"activity, negative = cell killing",[1]; [4],2.85%
same,"activity, negative = cell killing",[1]; [5],-14.3%
same,"activity, negative = cell killing",[1]; [6],-22.5%
same,"activity, negative = cell killing",[1]; [7],9.38%
same,Potency,astro,inactive
CN(C)CCCN1c2ccccc2C(C)(C)c2ccccc21,"activity, negative = cell killing",[1]; [7],1.86%
same,Potency,[1]; tumour line A,14.1 µM (active)
C=C(NC(=O)C(=C)NC(=O)c1csc(C2=N[C@@H]3c4csc(n4)[C@H]4NC(=O)c5csc(n5)[C@H]([C@](C)(O)[C@@H](C)O)NC(=O)[C@H]5CSC(=N5)C(=CC)NC(=O)C([C@@H](C)O)NC(=O)c5csc(n5)[C@]3(CC2)NC(=O)[C@H](C)NC(=O)C(=C)NC(=O)[C@H](C)NC(=O)C([C@@H](C)CC)NC2C=Cc3c([C@H](C)O)cc(nc3C2O)C(=O)O[C@@H]4C)n1)C(N)=O (stereo partly specified),Potency,[1]; tumour line B,14.1 µM (active)
same,Potency,[1]; tumour line D,14.1 µM (active)
CCOC(=O)C1=C(C)NC(C)=C(C(=O)OCC)C1c1ccccc1C=CC(=O)OC(C)(C)C,Potency,[1]; tumour line D,12.6 µM (active)
CCNC(=O)[C@@H]1CCCN1C(=O)[C@H](CCCN=C(N)N)NC(=O)[C@H](CC(C)C)NC(=O)[C@@H](Cc1c[nH]c2ccccc12)NC(=O)[C@H](Cc1ccc(O)cc1)NC(=O)[C@H](CO)NC(=O)[C@H](Cc1c[nH]c2ccccc12)NC(=O)[C@H](Cc1cnc[nH]1)NC(=O)[C@@H]1CCC(=O)N1,Potency,astro,8.91 µM (active)
O=C(COc1ccc(Cl)cc1)OCCNC12CC3CC(CC(C3)C1)C2,"activity, negative = cell killing",[1]; [4],-5.61%
same,"activity, negative = cell killing",[1]; [5],-18.7%
same,"activity, negative = cell killing",[1]; [7],-2.27%
same,Potency,astro,inactive
COC(C(=O)C(O)C(C)O)C1Cc2cc3cc(OC4CC(OC5CC(O)C(O)C(C)O5)C(O)C(C)O4)c(C)c(O)c3c(O)c2C(=O)C1OC1CC(OC2CC(OC3CC(C)(O)C(O)C(C)O3)C(O)C(C)O2)C(O)C(C)O1 (stereo unspecified),Potency,astro,0.355 µM (active)
CC(C(=O)O)c1ccc(N2Cc3ccccc3C2=O)cc1 (stereo unspecified),Potency,astro,10 µM (active)
CCCCC(CC)COC(=O)CC(C(=O)OCC(CC)CCCC)S(=O)(=O)O (stereo unspecified),"activity, negative = cell killing",[1]; [4],1.3%
same,"activity, negative = cell killing",[1]; [6],-17.3% and -22.7%
same,"activity, negative = cell killing",[1]; [7],-38.9%
same,Potency,astro,inactive
same,max response,[2],6.97%
CC[C@@H](C(=O)O)[C@@H]1O[C@@H]([C@@H](C)[C@H](O)[C@H](C)C(=O)[C@H](CC)[C@H]2O[C@]3(C=C[C@@H](O)[C@]4(CC[C@@](C)([C@H]5CC[C@](O)(CC)[C@H](C)O5)O4)O3)[C@H](C)C[C@@H]2C)[C@@H](C)C[C@@H]1C,Potency,astro,0.794 µM (active)
O=S(=O)(O)c1cc(O)c2c(N=Nc3ccc(Nc4ccccc4)c4c(S(=O)(=O)O)cccc34)cc(S(=O)(=O)O)cc2c1,Potency,astro,14.1 µM (active)
CO[C@H]1C[C@@H]2CC[C@@H](C)[C@@](O)(O2)C(=O)C(=O)N2CCCC[C@H]2C(=O)O[C@H]([C@H](C)C[C@@H]2CC[C@@H](OCCO)[C@H](OC)C2)CC(=O)[C@H](C)/C=C(\C)[C@@H](O)[C@@H](OC)C(=O)[C@H](C)C[C@H](C)/C=C/C=C/C=C/1C,Potency,astro,25.1 µM (active)
CCCCC(=O)O[C@]1(C(=O)CO)[C@H](C)C[C@H]2[C@@H]3CCC4=CC(=O)C=C[C@]4(C)[C@@]3(F)[C@@H](O)C[C@@]21C,"activity, negative = cell killing",[1]; [4],-7.12%
same,"activity, negative = cell killing",[1]; [5],-22.7%
same,"activity, negative = cell killing",[1]; [7],-23.5%
same,Potency,astro,inactive
O=C1C(=O)c2ncccc2-c2cccnc21,Potency,astro,0.562 µM (active)
COc1cc([C@@H]2c3cc4c(cc3[C@@H](O[C@@H]3O[C@@H]5CO[C@@H](C)O[C@H]5[C@H](O)[C@H]3O)[C@H]3COC(=O)[C@H]23)OCO4)cc(OC)c1O,"activity, negative = cell killing",[1]; [5],-20.4%
same,"activity, negative = cell killing",[1]; [7],-16.4%
same,Potency,astro,inactive
C[C@H]1C[C@H]2[C@@H]3CCC4=CC(=O)C=C[C@]4(C)[C@@]3(F)[C@@H](O)C[C@]2(C)[C@@]1(O)C(=O)CO,"activity, negative = cell killing",[1]; [4],-16%
same,"activity, negative = cell killing",[1]; [5],-25%
same,"activity, negative = cell killing",[1]; [6],-24.5%
same,Potency,astro,inactive
C#C[C@]1(O)CC[C@H]2[C@@H]3CCC4=CCCC[C@@H]4[C@H]3C(=C)C[C@@]21CC,Potency,astro,35.5 µM (active)
O=C1CSC2(CCN(CCCN3c4ccccc4Sc4ccc(Cl)cc43)CC2)N1,"activity, negative = cell killing",[1]; [7],-24.2%
same,Potency,[1]; tumour line A,3.16 µM (active)
same,Potency,[1]; tumour line D,20 µM (active)
same,Potency,astro,25.1 µM (active)
CC1=C(/C=C/C(C)=C/C=C/C(C)=C/C=C/C=C(C)/C=C/C=C(C)/C=C/C2=C(C)C(=O)CCC2(C)C)C(C)(C)CCC1=O,"activity, negative = cell killing",[1]; [4],-0.298%
same,"activity, negative = cell killing",[1]; [5],9.62%
same,"activity, negative = cell killing",[1]; [7],-24.8%
same,Potency,astro,inactive
CO/N=C(\C(=O)N[C@@H]1C(=O)N2C(C(=O)O)=C(CSc3cnns3)CS[C@H]12)c1csc(N)n1,"activity, negative = cell killing",[1]; [4],-0.235%
same,"activity, negative = cell killing",[1]; [5],11.9%
same,Potency,astro,inactive
C[C@@H]1CCN(C(=O)CC#N)C[C@@H]1N(C)c1ncnc2[nH]ccc12,"activity change, negative = inhibition",[3],-5.51%
COC(F)(F)C(Cl)Cl,"activity, negative = cell killing",[1]; [4],-7.55%
same,"activity, negative = cell killing",[1]; [5],-1.1%
same,"activity, negative = cell killing",[1]; [6],-22%
same,Potency,astro,inactive
CCCCC(=O)OCC(=O)[C@]1(O)Cc2c(O)c3c(c(O)c2[C@@H](O[C@H]2C[C@H](NC(=O)C(F)(F)F)[C@H](O)[C@H](C)O2)C1)C(=O)c1c(OC)cccc1C3=O,Potency,astro,2.24 µM (active)
CCCCCCOc1ccc(C(=N)N(CCCC)CCCC)c2ccccc12,Potency,astro,17.8 µM (active)
Nc1nc(N)c2nc(CNc3ccc(C(=O)N[C@@H](CCC(=O)O)C(=O)O)cc3)cnc2n1,"activity, negative = cell killing",[1]; [4],-5.27%
same,"activity, negative = cell killing",[1]; [5],12.1%
same,"activity, negative = cell killing",[1]; [6],-19.6%
same,Potency,astro,inactive
O=C(Nc1cccc(C(F)(F)F)c1)c1cc(Br)cc(Br)c1O,Potency,astro,2.51 µM (active)
